# Source: PubChem BioAssay
# Active and inactive are the calls of the source. Unless noted, no rule for the calls is given here.
# Key:
# [1] = HepG2 liver cancer cell viability effects, profiling panel, resazurin fluorescence, 24 h, PK04 Diversity Set (AID 1172); settings: higher = more signal
# [2] = basal S. cerevisiae growth modulation, no modifier, primary screen, OD600, strain BY4716, 24 h, basal condition (AID 1173); settings: OD600, 24 h, higher = more signal, called active from +8 up or from −8 down
# [3] = MM1S myeloma cell viability, profiling panel, resazurin fluorescence, basal, 24 h, PK04 Diversity Set (AID 1174); settings: higher = more signal, called active from +8 up or from −8 down;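 also: MM1S multiple myeloma cell line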
# [4] = biological target: Dihydroorotate dehydrogenase (quinone), mitochondrial (Plasmodium falciparum (isolate 3D7)) (UniProt Q08210); assay: PfDHODH enzyme inhibitors, primary screen, biochemical, C-terminal His tag, absorbance 600 nm (AID 1175); settings: DCIP absorbance 600 nm, higher = more signal, called active from +8 up or from −8 down;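 also: recombinant parasite enzyme with a five histidine tag at its C terminus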
# Chain of Dihydroorotate dehydrogenase (quinone), mitochondrial (Plasmodium falciparum (isolate 3D7)) (Q08210 whole entry, looked up): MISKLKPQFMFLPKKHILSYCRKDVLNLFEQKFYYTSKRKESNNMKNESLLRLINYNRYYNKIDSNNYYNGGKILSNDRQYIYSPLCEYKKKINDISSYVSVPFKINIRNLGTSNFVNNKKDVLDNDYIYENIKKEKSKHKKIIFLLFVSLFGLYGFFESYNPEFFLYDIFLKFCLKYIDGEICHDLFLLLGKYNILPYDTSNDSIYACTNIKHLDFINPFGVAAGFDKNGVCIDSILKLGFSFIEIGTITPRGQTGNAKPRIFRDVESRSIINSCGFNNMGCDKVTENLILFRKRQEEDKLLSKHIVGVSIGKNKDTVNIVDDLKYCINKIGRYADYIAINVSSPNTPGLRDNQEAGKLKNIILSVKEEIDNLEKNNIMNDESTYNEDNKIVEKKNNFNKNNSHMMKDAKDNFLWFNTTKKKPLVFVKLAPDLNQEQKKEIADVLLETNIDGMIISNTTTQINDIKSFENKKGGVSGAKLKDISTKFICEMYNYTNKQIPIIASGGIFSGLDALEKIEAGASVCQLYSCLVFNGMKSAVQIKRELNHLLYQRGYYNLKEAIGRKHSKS
# [5] = P. aeruginosa biofilm formation inhibitors, primary screen, strain PAO1, LB-PBS medium, absorbance 600 nm (AID 1176); settings: P. aeruginosa PAO1 growth/biofilm, A600, 12 h; higher = more signal
# [6] = S. cerevisiae RM11-1a growth modifiers, primary screen, strain RM11-1a, OD600, basal, 24 h (AID 1177); settings: OD600, 24 h, higher = more signal, called active from +8 up or from −8 down;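 also: cultures grown under basal conditions with no added stressor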
# [7] = E. coli acrAB mutant growth effects, primary screen, E. coli filamentation inducers, strain DRC39, OD650, 24 h (AID 1178); settings: higher = more signal, called active from +8 up or from −8 down;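 also: growth measured as culture turbidity by optical density at 650 nm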
# [8] = E. coli acrAB mutant growth effects, primary screen, E. coli filamentation inducers, strain DRC39, OD650, 48 h (AID 1179);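 also: screen aims at cell division blockers that make cells filament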; settings: E. coli DRC39 delta-acrAB growth, higher = more signal, called active from +8 up or from −8 down
# [9] = RPMI8226 myeloma cell viability, profiling panel, resazurin fluorescence, basal, 24 h, PK04 Diversity Set (AID 1180); settings: higher = more signal;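 also: RPMI8826 multiple myeloma cell line at 5000 cells per well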
# [10] = biological target: E3 ubiquitin-protein ligase XIAP (Homo sapiens) (UniProt P98170); assay: XIAP binders, primary screen, biophysical, small-molecule microarray, fluorescence 635 nm (AID 1181); settings: small-molecule microarray binding, higher = more signal;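 also: score merges 667 nm emission and signal to noise over triplicate slides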
# Chain of E3 ubiquitin-protein ligase XIAP (Homo sapiens) (P98170 whole entry, looked up): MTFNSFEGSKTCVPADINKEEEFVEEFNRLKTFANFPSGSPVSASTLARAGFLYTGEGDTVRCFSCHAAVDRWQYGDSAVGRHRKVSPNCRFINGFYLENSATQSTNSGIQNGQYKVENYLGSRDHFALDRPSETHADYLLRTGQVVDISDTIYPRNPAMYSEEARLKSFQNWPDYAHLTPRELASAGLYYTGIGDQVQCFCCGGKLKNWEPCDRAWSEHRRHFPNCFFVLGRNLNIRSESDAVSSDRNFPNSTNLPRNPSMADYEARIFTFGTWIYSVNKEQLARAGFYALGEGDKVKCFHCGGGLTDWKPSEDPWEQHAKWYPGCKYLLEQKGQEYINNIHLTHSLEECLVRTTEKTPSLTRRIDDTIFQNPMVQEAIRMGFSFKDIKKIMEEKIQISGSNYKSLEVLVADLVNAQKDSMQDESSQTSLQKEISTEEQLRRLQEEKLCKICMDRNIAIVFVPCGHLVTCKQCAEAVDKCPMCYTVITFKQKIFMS
# [11] = test system: XIP peptide (Xip251-270) binding; assay: small-molecule binders of XIP peptide, primary screen, biochemical, small-molecule microarray, fluorescence 635/667 nm, 0.1 µg/mL protein (AID 1182); settings: fluorescent protein binding, 635 nm, higher = more signal, called active from +8 up or from −8 down
# XIP peptide (Xip251-270) = assay: small-molecule binders of XIP peptide, primary screen, biochemical, small-molecule microarray, fluorescence 635/667 nm, 0.5 µg/mL protein (AID 1183); settings: small-molecule microarray binding, fluorescence 635 nm; higher = more signal
# [12] = Plasmodium falciparum growth inhibition, primary screen, strain 3D7, DAPI fluorescence, 100 nL (AID 1184);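 also: parasites grown inside human red blood cells in medium with human serum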; settings: P. falciparum 3D7 growth, 3 d, higher = more signal
# [13] = biological target: Homeobox protein Hox-A13 (Mus musculus) (UniProt Q62424); assay: inhibitors of HoxA13-DNA binding, primary screen, biochemical, fluorescence polarization, labeled oligonucleotide (AID 1185); settings: 15 min, higher = more signal, called active from +8 up or from −8 down
# Chain of Homeobox protein Hox-A13 (Mus musculus) (Q62424 whole entry, looked up): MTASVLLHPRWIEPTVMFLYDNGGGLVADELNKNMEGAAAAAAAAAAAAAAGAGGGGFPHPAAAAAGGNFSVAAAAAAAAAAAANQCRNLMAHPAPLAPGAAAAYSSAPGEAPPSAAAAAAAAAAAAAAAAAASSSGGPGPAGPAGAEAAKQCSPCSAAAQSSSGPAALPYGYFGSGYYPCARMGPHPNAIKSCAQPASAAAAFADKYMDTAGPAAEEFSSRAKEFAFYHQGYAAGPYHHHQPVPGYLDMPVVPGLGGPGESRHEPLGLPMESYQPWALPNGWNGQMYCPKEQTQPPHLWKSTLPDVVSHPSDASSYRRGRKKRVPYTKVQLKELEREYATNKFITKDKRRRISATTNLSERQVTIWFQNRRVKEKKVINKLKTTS
# [14] = inhibitors of hydroxyurea-induced Chk1 phosphorylation, primary screen, imaging, HeLa, phospho-Chk1 antibody, percent positive cells (AID 1186); settings: hydroxyurea-induced phospho-Chk1 immunofluorescence imaging, higher = more signal
# [15] = inhibitors of hydroxyurea-induced Chk1 phosphorylation, primary screen, imaging, HeLa, phospho-Chk1 nuclear intensity (AID 1187); settings: hydroxyurea-induced phospho-Chk1 immunofluorescence imaging, higher = more signal
Structure (SMILES),z-score [1],z-score [2],z-score [3],composite z-score [4],z-score [5],z-score [6],z-score [7],z-score [8],z-score [9],composite z-score [10],composite z-score [11],composite z-score (XIP peptide (Xip251-270)),z-score [12],z-score [13],z-score [14],z-score [15]
CC(C)C[C@H]1NC(=O)[C@@]23C(=O)N[C@@H](Cc4ccccc4)C2[C@H](C)[C@@]2(C)O[C@H]2C3/C=C/C/C=C\CNC(=O)[C@@H]2CCCN2C1=O (stereo partly drawn),-0.706,-1.43 (inactive),-0.0195 (inactive),-0.742 (inactive),0.352 (inactive),-0.162 (inactive),-0.467 (inactive),-0.0699 (inactive),0.476,0.155,1.73 (inactive),0.0626,1.18,-5.47 (inactive),0.216 (inactive),0.162 (inactive)
CCCC[C@H]1OB(O)C[C@H]2C1=C(COC)C[C@H]1C(=O)C=CC(=O)[C@H]12,-0.796,-3.96 (inactive),-0.203 (inactive),-2.14 (inactive),1.52 (inactive),0.0887 (inactive),1.13 (inactive),0.756 (inactive),-0.0072,-0.0238,0.473 (inactive),0.407,-1.09,-6.74 (inactive),-0.591 (inactive),-0.434 (inactive)
CC(C)(C)OC(=O)CC[C@]1(C(=O)N2CCOCC2)N=C(c2ccc(OCCCO)cc2)O[C@H]1c1ccccc1CN=[N+]=[N-],0.125,-0.0255 (inactive),-0.362 (inactive),-0.0668 (inactive),1.78 (inactive),-0.459 (inactive),0.565 (inactive),0.088 (inactive),0.0933,0.0159,0.518 (inactive),0.792,-1.79,-6.05 (inactive),-0.0845 (inactive),-0.314 (inactive)
C=CCOC(=O)[C@H]1[C@@H]2C(=O)O[C@@H](c3ccccc3)[C@@H](c3ccccc3)N2[C@@H](c2ccc(OCCOC(=O)[C@@H]3C[C@@H]4C(=O)N[C@@H](CC(C)C)C(=O)N4[C@@H]3c3ccc(O)cc3)cc2)[C@]12C(=O)Nc1ccc(I)cc12,-1.11,0.637 (inactive),-0.0917 (inactive),-1.41 (inactive),2.94 (inactive),-0.628 (inactive),0.214 (inactive),1.3 (inactive),0.518,-0.0232,1.47 (inactive),0.788,-1.79,0.999 (inactive),-0.654 (inactive),0.112 (inactive)
O=C1C2C=CC(C(O)c3ccc([N+](=O)[O-])cc3)N(Nc3ccccc3)C2C(=O)N1c1ccccc1 (stereo not drawn),-0.849,-2.61 (inactive),-0.952 (inactive),-1.03 (inactive),0.791 (inactive),-0.453 (inactive),-0.46 (inactive),-0.253 (inactive),-1.81,-0.0085,0.392 (inactive),0.467,0.45,-4.48 (inactive),0.226 (inactive),-0.168 (inactive)
COCCOC(=O)N1C(=O)[C@@]2(c3cc(C#CC4(O)CCCCCC4)ccc31)[C@H](c1ccc(OCCO)cc1)N1[C@H](c3ccccc3)[C@H](c3ccccc3)OC(=O)[C@H]1[C@@H]2C(N)=O,-0.776,0.581 (inactive),-3.25 (inactive),-0.259 (inactive),1.84 (inactive),1.89 (inactive),-0.236 (inactive),-0.635 (inactive),-3.62,-0.142,0.539 (inactive),0.849,-2.02,-1.87 (inactive),-0.0641 (inactive),-0.215 (inactive)
COc1ccc(NN2C(C(O)c3ccc(OC)cc3)C=CC3C(=O)N(C4CCCCC4)C(=O)C32)cc1 (stereo not drawn),1.52,-0.365 (inactive),0.363 (inactive),-0.809 (inactive),1.05 (inactive),0.107 (inactive),-0.447 (inactive),0.703 (inactive),0.346,0.229,1.3 (inactive),0.7,-0.346,-4.51 (inactive),-1.28 (inactive),-1.13 (inactive)
O=C1OCCC/C=C\[C@H]2OC34C=CCN(Cc5ccccc5)C(=O)[C@H]3N(CCCCCO)C(=O)[C@@H]4C12 (stereo partly drawn),0.804,-1.08 (inactive),1.24 (inactive),-0.279 (inactive),-0.099 (inactive),-0.581 (inactive),0.691 (inactive),0.775 (inactive),1.16,-0.157,0.105 (inactive),-0.6,0.259,-5.04 (inactive),-0.312 (inactive),0.249 (inactive)
CCCC=C(CCC)[C@@H](NS(=O)(=O)c1ccc(Cl)cc1)c1ccccc1,1.1,0.733 (inactive),0.604 (inactive),-0.532 (inactive),1.97 (inactive),-0.233 (inactive),-0.558 (inactive),-1 (inactive),-0.321,0.102,-0.641 (inactive),0.36,-1.11,-1.87 (inactive),0.081 (inactive),0.268 (inactive)
CC(C)C[C@@H]1NC(=O)C([C@@H](C)OCc2ccccc2)NC(=O)[C@@]23C(=O)N[C@@H](Cc4ccccc4)C2[C@H](C)[C@@]2(C)O[C@H]2C3/C=C/CC/C=C/CNC1=O (stereo partly drawn),0.536,-1.78 (inactive),-0.0218 (inactive),-0.485 (inactive),0.261 (inactive),-0.435 (inactive),1.64 (inactive),0.212 (inactive),-0.417,-0.144,-0.0755 (inactive),0.677,-3.08,-6.51 (inactive),-0.799 (inactive),-0.574 (inactive)
[N-]=[N+]=NCc1ccccc1C[C@]1(C(=O)N2CCOCC2)N=C(c2ccc(OCCCO)cc2)O[C@H]1c1ccccc1CN=[N+]=[N-],0.133,1.06 (inactive),-0.481 (inactive),1.21 (inactive),0.948 (inactive),2.39 (inactive),1.67 (inactive),0.93 (inactive),-1.11,0.411,0.158 (inactive),0.733,-2.28,0.116 (inactive),-0.597 (inactive),-0.736 (inactive)
COCCOC(=O)N1C(=O)[C@@]2(c3cc(C#CCNC(N)=O)ccc31)[C@H](C(=O)NC[C@H](O)c1ccccc1)[C@H]1C(=O)O[C@H](c3ccccc3)[C@H](c3ccccc3)N1[C@@H]2c1ccc(OCCO)cc1,0.774,2 (inactive),-0.118 (inactive),1.14 (inactive),2.28 (inactive),2.87 (inactive),-0.0238 (inactive),-0.63 (inactive),0.381,0.135,0.561 (inactive),0.785,-0.188,-1.46 (inactive),-0.214 (inactive),-0.23 (inactive)
NCCCC[C@@H]1NC(=O)[C@H]2C[C@@H](C(=O)O)[C@@H](c3cccc(OCCO)c3)N2C1=O,-0.578,-0.0349 (inactive),0.152 (inactive),-6.64 (inactive),0.628 (inactive),1.08 (inactive),0.191 (inactive),-0.28 (inactive),-0.438,0.201,0.505 (inactive),0.86,-0.0736,6.28 (inactive),0.0547 (inactive),-0.62 (inactive)
O=C(NCCO)C1=C[C@H](Oc2ccccc2I)[C@@H](O)[C@H](NCc2ccc(F)cc2)C1,-1.47,-2.04 (inactive),-0.206 (inactive),-0.287 (inactive),0.367 (inactive),0.423 (inactive),-0.802 (inactive),-1.44 (inactive),-0.264,0.181,0.234 (inactive),-0.875,-1.61,-6.81 (inactive),0.079 (inactive),-0.34 (inactive)
CC(C)CNC(=O)[C@@H]1c2ccccc2C(=O)N(CC23CC4CC(CC(C4)C2)C3)[C@H]1c1ccc(CO)cc1,0.82,-1.17 (inactive),1.93 (inactive),-0.42 (inactive),-0.397 (inactive),-0.0966 (inactive),0.256 (inactive),0.339 (inactive),0.281,-0.13,0.41 (inactive),0.613,-2.11,-3.84 (inactive),-0.282 (inactive),-0.0264 (inactive)
COc1cccc(OC)c1C(=O)O[C@H]1[C@@H]2OC(=O)[C@H](Cc3cccc(Br)c3)C/C=C/C[C@@H](Cc3cccc(Br)c3)C(=O)O[C@H]2[C@@H](OC)O[C@@H]1CO,-0.946,-0.696 (inactive),-1.11 (inactive),-0.491 (inactive),0.277 (inactive),0.788 (inactive),-0.0368 (inactive),0.165 (inactive),-1.38,0.182,1.02 (inactive),-0.213,-0.545,-4.16 (inactive),0.0558 (inactive),0.0783 (inactive)
C=CCC(OC(C)=O)[C@@H]1[C@@H](N(Cc2cccc3ccccc23)C(=O)c2ccc(-c3ccccc3)cc2)c2cc(OCCCO)ccc2N1C(=O)c1ccc2ccccc2n1 (stereo partly drawn),-0.0049,0.493 (inactive),0.623 (inactive),-0.318 (inactive),0.35 (inactive),-0.634 (inactive),-0.267 (inactive),-0.174 (inactive),0.485,-0.0102,-0.268 (inactive),0.0494,-0.198,-1.17 (inactive),0.116 (inactive),-0.14 (inactive)
Cc1c(NC(=O)/C(C#N)=C/c2ccc(Cl)cc2)c(=O)n(-c2ccccc2)n1C,0.244,-0.429 (inactive),0.103 (inactive),-2.14 (inactive),0.888 (inactive),-0.704 (inactive),1.43 (inactive),1.5 (inactive),-0.345,-0.0871,0.773 (inactive),0.876,0.468,-3.94 (inactive),-0.0496 (inactive),-0.246 (inactive)
